Hits are enriched below; roughly 2.9% of the tested compounds scored in any of these assays.
Nrf2 block: blocks Nrf2 signaling. A549 ARE-Fluc reporter, luciferase luminescence, 18-24 h. Potency, µM (doses to about 46 µM), inactives show top-dose activity change, negative = inhibition, actives largely listed as inhibitors. 2.1% of 360,000 active; also: % is scaled to controls: 0 for no effect and ±100 for the full control effect; nearly all actives have a fitted effect of over 60% in size
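Quantitative HTS in A549 cells stably bearing an antioxidant response element-firefly luciferase construct. Inhibition of Nrf2-driven transcription was scored by luminescence after 18-24 h of compound exposure at 37 °C.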
S2 tox: reduces viability in counter-screen for ATXN expression inhibitors; S2 cells (HEK-293 line with an ATXN2-luciferase reporter) viability, CellTiter-Fluor protease fluorescence, 24 h; Potency, µM (top dose mostly 56.7 µM), usual class: cytotoxic; 0.49% of 400,000 active; also: nearly all actives have a fitted effect of over 40% in size
A549 viability: A549 cytotoxicity, counter-screen for Nrf2 inhibitors. A549 ARE-Fluc cells, CellTiter-Fluor viability, 18-24 h. Potency, µM (titrated, usually from 46 µM), for inactives: at the top dose activity change, negative = cytotoxicity, usual class: inhibitors. 0.16% of 390,000 active. AID 504648; also: % is scaled to controls: 0 for no effect and ±100 for the full control effect
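A549 ARE_Fluc cells in 5% FBS OPTI-MEM were exposed to compounds in concentration-response for 18-24 h at 37 deg C. Viability was read by CellTiter-Fluor fluorescence (Ex 405/Em 525) after 30 min, before the luciferase read.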
ATXN2 expr inh: ATXN2 expression inhibition; Potency, µM (series often up to 57 µM), without a hit: at the top dose activity change, negative = inhibition, most hits filed as inhibitors; 0.72% of 360,000 active; HEK-293 ATXN2-luciferase reporter, luminescence, 24 h; also: % is scaled to controls: 0 for no effect and ±100 for the full control effect; nearly all actives have a fitted effect of over 55% in size
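qHTS (up to 57 uM final) was run with 24 h compound exposure of reporter cells at 37 °C. Each well was multiplexed: SteadyGlo luminescence measured ATXN2-luciferase expression after a fluorogenic Gly-Phe-AFC viability readout (25 uM final).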
Nrf2 ARE act: Nrf2 pathway activation | AREc32 ARE-luciferase reporter (MCF7-derived line), luminescence, 24 h | Potency, µM (series often up to 46.1 µM), without a hit: at the top dose activation, most hits filed as activators | 0.31% of 410,000 active; also: % of control where 0% means no effect; nearly all actives have a fitted effect of over 65% in size
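For detection, Steady-Glo was added and plates sat 30 min at RT; before that, AREc32_Fluc cells grown overnight in OPTI-MEM/5% FBS had been treated with 23 nL compound for 24 hr at 37 deg C.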
* hit, by the source's call; i = inactive; ? = inconclusive; / = not tested or not shown; [ ] = another dose, or the depositor's remark. Calls follow the shape of the dose curve; as a rule, active = well fitted curve in the direction sought with a large enough effect; inconclusive = small, poorly fitted or top-dose-only effect, or another doubt; inactive = no such curve, though single readings can be large; an effect the other way counts as inactive or inconclusive. Potency is read from the fitted curve at half-maximal effect.

SMILES	Nrf2 block	S2 tox	A549 viability	ATXN2 expr inh	Nrf2 ARE act
COCCCNC(=S)N1CCCN(c2nc3cc(C)ccc3cc2C#N)CC1	16.4µM*	i	-11.7%	/	3.2%
Cc1ccc(NC(=O)c2ncn(CCCN3CCN(Cc4cccc5ccccc45)CC3)n2)cc1C	-9.8%	31.6µM*	?	?	5.8%
CC(C)=CCC/C(C)=C/CNC(=O)C[C@H]1C[C@H](C(=O)N2CCCCC2)[C@@]2(C)c3[nH]c4cc(CCC(=O)N(C)C)ccc4c3CCN2C1=O	?	31.6µM*	-12.8%	?	1.1%
COc1cc(CNCc2ccc(OC)c(OC)c2OC)cc(OC)c1	9.2µM*	i	-4.1%	-22.2%	0.3%
COc1ccc(-c2noc(CCC(=O)NCc3ccc(C)cc3)n2)cc1	8.2%	i	-0.2%	5.2%	0.6%
Nc1ccn([C@@H]2O[C@H](CO)[C@@H](O)C2O)c(=O)n1 (stereo partly specified)	?	i	-5.0%	?	0.2%
CSC1=N/C(=C\c2ccccc2)C(=O)N1C	9.3%	i	-3.4%	-6.3%	11.2µM*
O=[N+]([O-])c1ccc(C=NNc2ccccc2)cc1	20.1%	i	-16.2%	14.5%	7.1%
CCCN1C(C(=O)c2ccccc2)=C(OC(=O)COc2ccc(C)cc2)c2ccccc2S1(=O)=O	18.4µM*	/	?	/	-1.9%
CCO[C@@H]1OC(C(=O)NCc2ccccc2)=C[C@H](c2ccc(C(F)(F)F)cc2)[C@H]1CCCO	13µM*	?	16.4µM*	?	-1.0%
COc1cc(CN2CCC(C(=O)NC(c3ccccc3)c3ccsc3)CC2)cc(OC)c1 (stereo unspecified)	/	i	/	-12.7%	4.0%
CCOC(=O)COc1coc(CN2CCN(c3ccccc3)CC2)cc1=O	-0.5%	i	1.3%	0.9%	-1.0%
COCCCNC(=S)N1CCCN(c2nc3cc(C)c(C)cc3cc2C#N)CC1	?	i	-15.4%	-22.6%[11.3 µM]	1.7%
CCN1CCN(Cc2ccc(NC(=O)c3cc(NC(=O)c4cnn(-c5ccccc5)c4N)cc(OC)c3)cc2C(F)(F)F)CC1	-10.1%	25.1µM*	-0.1%	?	-1.5%
CCCC(C(=O)Nc1ccc(S(=O)(=O)Nc2nccs2)cc1)c1ccccc1 (stereo unspecified)	15.6%	i	-7.8%	20.1%	-0.1%
Cc1[nH]n(-c2ccccc2)c(=O)c1/C=N/NC(=O)c1cccc(F)c1	7.31µM*	?	-26.6%	/	0.2%
C#Cc1ccccc1OCCCN1CCC(C(O)(c2ccccc2)c2ccccc2)CC1	/	39.8µM*	/	31.6µM*	-3.4%
Cc1ccc2ncc(S(=O)(=O)c3ccccc3)c(N3CCCCC3C)c2c1 (stereo unspecified)	?	i	0.3%	?	7.0%
CCOC(=O)c1csc(NC(=O)c2ccc(OCC)cc2)n1	20.6µM*	i	-23.3%	?	-0.2%
Cc1ccccc1NC(=S)NC(=O)/C=C/c1ccco1	?	i	-25.8%	-11.7%	17.8µM*
O=C(NC(=S)N1CCOCC1)c1cn(-c2ccccc2)nc1-c1ccc(F)cc1	-13.9%	?	-11.1%	-26.6%	12.7%
CC(C)(C)c1ccc(C(=O)NNC(=O)c2cccc(Br)c2)cc1	/	i	-12.2%	-6.7%	7.1%
COC(=O)c1oc(-c2ccccc2)nc1C	0.3%	i	5.7%	-30.9%	12.6µM*
COc1ccc(C(CNC(=O)c2c(C)nn(Cc3ccccc3)c2Cl)N2CCOCC2)cc1 (stereo unspecified)	-6.0%	i	5.8%	/	0.0%
C/C(=N\NC(=O)c1ccc(Cl)c(Cl)c1)c1ccc(Br)s1	7.31µM*	i	-11.2%	?	0.3%
SMILES	Nrf2 block	S2 tox	A549 viability	ATXN2 expr inh	Nrf2 ARE act
CC(C)Sc1nc2c(cnn2-c2ccccc2)c(=O)[nH]1	-27.7%	i	4.1%	-2.2%	-0.5%
O/N=C\c1cccn1-c1ccc(Br)cc1	/	i	11.4%	-6.5%	2.4%
CCOc1ccc(Oc2nc(Nc3ccc(C)cc3)nc(N(C)C)n2)nn1	20.6µM*	?	-12.3%	-15.6%	0.2%
C[C@@H]1C[C@H]2[C@@H]3C[C@H](F)C4=CC(=O)C=C[C@]4(C)[C@@]3(Cl)[C@@H](O)C[C@]2(C)[C@H]1C(=O)COC(=O)C(C)(C)C	0.0065µM*	i	-5.3%	8.4%	-1.1%
O=C(c1ccc(Cl)c(S(=O)(=O)N2CCCCCC2)c1)N1CCN(c2ccccc2O)CC1	18.4µM*	i	-14.7%	-10.5%	-0.2%
O=c1cc(-c2ccccc2F)oc2ccccc12	19.0%	i	-6.3%	38.9%	?
CCCC(=O)O[C@]1(C(=O)COC(=O)CC)CC[C@H]2[C@@H]3CCC4=CC(=O)CC[C@]4(C)[C@H]3[C@@H](O)C[C@@]21C	/	i	/	4.9%[25.6 µM]	/
COc1cc(OC)c(-c2c3cc(O)c(=O)cc-3oc3cc(O)c(O)cc23)cc1OC	?	12.6µM*	16.4µM*	-31.1%	-2.0%
COC(=O)c1ccc(NC(=O)c2ccc(NS(=O)(=O)c3cccc4cccnc34)cc2)cc1	-0.2%	i	-0.2%	-31.3%	-0.7%
O=C(CCl)N1N=C(c2cccs2)CC1c1ccco1 (stereo unspecified)	?	/	-14.5%	4.23µM*	14.3%
CC(C)CC(O)C(=O)Nc1cc(C(F)(F)F)ccc1Cl (stereo unspecified)	-5.7%	/	-6.1%	/	/
COc1ccc(C(=O)C2CCCN(C3Cc4ccccc4C3)C2)cc1OC (stereo unspecified)	14.4%	i	6.3%	-13.0%	2.4%
O=C(OCC(=O)N1N=C(c2ccc(Cl)cc2)CC1c1ccco1)c1cccnc1 (stereo unspecified)	?	i	10.5%	/	20µM*
Cc1cc(SCC(=O)N/N=C/c2ccc(O)cc2O)nc2ccccc12	-3.3%	i	-2.2%	12.6µM*	0.3%
CCOC(=O)c1c(NC(=O)Cc2cccs2)sc(C(=O)N2CCCCC2)c1C	-16.9%	?	-6.6%	-2.8%	-0.3%
COC(=O)C[C@H]1C[C@@H]2c3cc(NS(=O)(=O)c4ccc(OC)cc4)ccc3O[C@@H]2[C@H](CO)O1	/	i	/	2.9%	0.2%
Cc1cccc(NC(=O)Cc2csc(COc3cccc(C)c3)n2)c1	-1.7%	i	-2.3%	-1.5%	4.1%
CCN(CC(=O)NC1CCS(=O)(=O)C1)S(=O)(=O)c1ccccc1Cl (stereo unspecified)	-5.1%	i	0.3%	-2.8%	-0.5%
CC1(C(=O)Nc2cccc(S(=O)(=O)N3CCOCC3)c2)Cc2ccccc2C(=O)O1 (stereo unspecified)	?	i	15.3%	/	-1.5%
COc1ccc(CCn2c(C)cc(C(=O)CSc3nc(N)cc(=O)[nH]3)c2C)cc1	18.4µM*	i	-4.5%[1.84 µM]	?	0.9%
C/C(=N\NC(=O)c1cccc2ccccc12)c1ccccn1	-23.0%	3.55µM*	?	?	?
